Results taken from publication PMC12864922, “TDP-43 directly inhibits mRNA accumulation in neurites through modulation of mRNA stability”.
Whole data set: some 9,900 sequences, median “r (bound/input frequency ratio)” near 0.7, cut for the highest 2% near 6.5. What follows is part of a selection rich in the highest values, with near analogues and random picks from the rest.

B1: ENSMUSG00000061578.134|Ksr2|58:63;126:130;148:163;199:203 (ssRNA)
RNA: GGGAGUUCUACAGUCCGACGAUCGCUUCGAUAUCCGCAUGCUAAUGGCUUCCCCCAAAGUCCCGAGUCCUGAGAACCGGGGCUGUGGCAAGAGAGUUCUGCACACAUCUCUCUGUGGGGCUAGCAAUGCCGGGGUUAAGUUCUCCCUCGGUGAUGGAGACGGUCCUGGCAUACCAUGAUGGGUUACAUGGCACACACACACACACAAACUGUUUACAAUGGUCUCCCUGCCUCUCACGGGCACACAUCCAGGAGAAUGCACAUAGAGAGGUUCUGUGGUCUCUGCUGUCGCCUGGUGCUGAAUCUCUUGCGGUCGCACUAGUGUGGAAUUCUCGGGUGUCAAGG
B2: ENSMUSG00000029636.224|Wasf3|112:116;205:212 (ssRNA)
RNA: GGGAGUUCUACAGUCCGACGAUCGCUUCGAUAUCCGCAUGCUAUUGCAGAGGGACCAGGACACUGCCUUCCCUUAGGUGCAUUAUUUACGUGGCCUGCAGCUCUUAAUAUCUCUCACUGUUUAUGAAAAGAAAGAUUCAGAUCCGGGGUGACAUACACACAGUUGACAGGGAAUGCCUGUGGGAUAAUUAAAAAUGGUUUUUGCUCAUGAGUUUGGGAUGUCACCCAGCCGCCCACAUCGCCUGCUAACACACACGACGCCUGUCCGCUUGGCCAGCUAUCCUGUAACACCUGCCAGUAGUAGCUCUUGCGGUCGCACUAGUGUGGAAUUCUCGGGUGUCAAGG
B3: ENSMUSG00000031028.392|Tub (ssRNA)
RNA: GGGAGUUCUACAGUCCGACGAUCGCUUCGAUAUCCGCAUGCUAAGCUCCUGGUGAUAAUGCCUUUUCUUGACCACUGGCGCUGUGAACACAGGCUAAUGGACUUCAGAUACCAGGGCCCCGGGAUCACCUGGGUUAGCCUCUCCCACAGGAAGAUCCCUUACCCCUCAUCCCCUCUUCUUUUUGGUCCUUGGCUGGGUAGCAAAUUGGUGAGAAGAGCAGCCUAGUCUGUAAGAGUGCAGGGCAGCUGGAACCUUAGGCAGCUCCUCUGUAUGCUACCGGCUCCACACCCUAACACUCUCCACCUCUUGCGGUCGCACUAGUGUGGAAUUCUCGGGUGUCAAGG
B4: ENSMUSG00000029028.200|Lrrc47 (ssRNA)
RNA: GGGAGUUCUACAGUCCGACGAUCGCUUCGAUAUCCGCAUGCUAUGUACCAGCACACAGCUGCCAUCCCUCGAGCCACAGUGCCUGGUCCUAAGGACCCAGCAGCUGCACAGAGGACUUGGUGGCCCCGUGCCUUGCCAUCUGGCUGAGAAGAGAACCAGACCCUCAGCCUUCCCCCUCGACACCUUCUCGUUGGUGACCUCUGACCUUAAAGGACCAUUUCUACCUUCUGUAAAAGAACACCUGUUUGGGGUUGCGUGCGGCUUUCAUCCUAAGGCCGUGCGAGAGCCGUUAGCUGUCAGAACCUCUUGCGGUCGCACUAGUGUGGAAUUCUCGGGUGUCAAGG
B5: ENSMUSG00000061578.980|Ksr2 (ssRNA)
RNA: GGGAGUUCUACAGUCCGACGAUCGCUUCGAUAUCCGCAUGCUAAUCCAUGACUCAGAAUUUUCCAGAGACCCAAUCCCUCGGGGUCCACUUAGUGAUGGGACCAUACAAGAGUUUAUUUCCAAUUAGAGAAUUGGGUCAACUGGGAAAGGCUUCUUUCCUGGUAACCCUGCUACUGAUACUAUGUUGAAACAGGAAUCGACUCUAACUGCUUUUUGGCCUCUUCCCUGCACGGGAGUCUCAAAAUCAAGUUUUUACCCAGUGGCCUCUGGGAUCCACUCUCUCUACUCCUGAACUCUUAAAACCUCUUGCGGUCGCACUAGUGUGGAAUUCUCGGGUGUCAAGG
B6: ENSMUSG00000061578.705|Ksr2 (ssRNA)
RNA: GGGAGUUCUACAGUCCGACGAUCGCUUCGAUAUCCGCAUGCUAUUGAGGUGCCUUCCUGUAGUCUCUUGUGUCAUCUUCUUCUAAGACCACUAAUAACACCGCCUUUCUCCUUGAUCCGGGCCUCAGACCUCUUCAGAGAUUCUUUCUCUGAAUGUACGUGGGGGACUCCAACAGAUGUUGGGAGAAGACUCAAUAUGAGCAUACGGGGUCAUUGUUCAAUCCUGUAUCAAGACCUUGGAGUUGUCUAAGGCUGUGGGUUUUAAAUACCUGCUGCAGGCCUCCCAUCUCUGGCUCUUUGUUUCCUCUUGCGGUCGCACUAGUGUGGAAUUCUCGGGUGUCAAGG
B7: ENSMUSG00000058297.42|Spock2 (ssRNA)
RNA: GGGAGUUCUACAGUCCGACGAUCGCUUCGAUAUCCGCAUGCUAGUGGCUUGUGUGUAUGUGUGAUAUGAGAUGUGUGUGUAUGAUGUGAGAUGUGAGUGUGUGAUGUGAGAUGUGUGUAUGUGAGAUGUGUGUGUGUGUGUGUGUGUGUGUGAUGUGAGUCACCCAAAGGUCCCUAUGUUAUUGAUUUUCAAAUGCACACUUUCACACACAAGGAUACACUAACAGACCAAAAUCAAUGAGAUGUCCCUGAUCCUGCCCCUCAGCCCAACACCUGGAAUCCCUGCCCUGCCUAAUCAGCCCUACUCUUGCGGUCGCACUAGUGUGGAAUUCUCGGGUGUCAAGG
B8: ENSMUSG00000058297.34|Spock2|47:51;55:68;77:88;102:108;117:126;132:157 (ssRNA)
RNA: GGGAGUUCUACAGUCCGACGAUCGCUUCGAUAUCCGCAUGCUAGAAGUCAGUGCGGAGGACCCUGGCUCCAGUGGGGGAGGACUGGGGACACACGCUACACACAUACACACAUAUGAGAACACACACAUACAUGUGAGAUGUGACACACACAUGUGAGAACACACAUACUGAGAACACACACACACACACACACACACACAUGUGAGUCACCCAAAGGUCCCUAUGUUAUUGAUUUUCAAAUGCACACUUUCACACACAAGGAUACACUAACAGACCAAAAUCAAUGAGAUGUCCCUGAUCCUCUCUUGCGGUCGCACUAGUGUGGAAUUCUCGGGUGUCAAGG
B9: ENSMUSG00000058297.34|Spock2 (ssRNA)
RNA: GGGAGUUCUACAGUCCGACGAUCGCUUCGAUAUCCGCAUGCUAGAAGUCAGUGCGGAGGACCCUGGCUCCAGUGGGGGAGGACUGGGGAGUGUGGCUUGUGUGUAUGUGUGAUAUGAGAUGUGUGUGUAUGAUGUGAGAUGUGAGUGUGUGAUGUGAGAUGUGUGUAUGUGAGAUGUGUGUGUGUGUGUGUGUGUGUGUGAUGUGAGUCACCCAAAGGUCCCUAUGUUAUUGAUUUUCAAAUGCACACUUUCACACACAAGGAUACACUAACAGACCAAAAUCAAUGAGAUGUCCCUGAUCCUCUCUUGCGGUCGCACUAGUGUGGAAUUCUCGGGUGUCAAGG
B10: ENSMUSG00000058297.35|Spock2 (ssRNA)
RNA: GGGAGUUCUACAGUCCGACGAUCGCUUCGAUAUCCGCAUGCUAAGUGCGGAGGACCCUGGCUCCAGUGGGGGAGGACUGGGGAGUGUGGCUUGUGUGUAUGUGUGAUAUGAGAUGUGUGUGUAUGAUGUGAGAUGUGAGUGUGUGAUGUGAGAUGUGUGUAUGUGAGAUGUGUGUGUGUGUGUGUGUGUGUGUGAUGUGAGUCACCCAAAGGUCCCUAUGUUAUUGAUUUUCAAAUGCACACUUUCACACACAAGGAUACACUAACAGACCAAAAUCAAUGAGAUGUCCCUGAUCCUGCCCCUCUCUUGCGGUCGCACUAGUGUGGAAUUCUCGGGUGUCAAGG
B11: ENSMUSG00000058297.33|Spock2|53:57;61:74;83:94;108:114;123:132;138:163 (ssRNA)
RNA: GGGAGUUCUACAGUCCGACGAUCGCUUCGAUAUCCGCAUGCUAGAUCCGGAAGUCAGUGCGGAGGACCCUGGCUCCAGUGGGGGAGGACUGGGGACACACGCUACACACAUACACACAUAUGAGAACACACACAUACAUGUGAGAUGUGACACACACAUGUGAGAACACACAUACUGAGAACACACACACACACACACACACACACAUGUGAGUCACCCAAAGGUCCCUAUGUUAUUGAUUUUCAAAUGCACACUUUCACACACAAGGAUACACUAACAGACCAAAAUCAAUGAGAUGUCCCUCUCUUGCGGUCGCACUAGUGUGGAAUUCUCGGGUGUCAAGG
B12: ENSMUSG00000058297.36|Spock2 (ssRNA)
RNA: GGGAGUUCUACAGUCCGACGAUCGCUUCGAUAUCCGCAUGCUAGAGGACCCUGGCUCCAGUGGGGGAGGACUGGGGAGUGUGGCUUGUGUGUAUGUGUGAUAUGAGAUGUGUGUGUAUGAUGUGAGAUGUGAGUGUGUGAUGUGAGAUGUGUGUAUGUGAGAUGUGUGUGUGUGUGUGUGUGUGUGUGAUGUGAGUCACCCAAAGGUCCCUAUGUUAUUGAUUUUCAAAUGCACACUUUCACACACAAGGAUACACUAACAGACCAAAAUCAAUGAGAUGUCCCUGAUCCUGCCCCUCAGCCCCUCUUGCGGUCGCACUAGUGUGGAAUUCUCGGGUGUCAAGG
B13: ENSMUSG00000058297.32|Spock2|59:63;67:80;89:100;114:120;129:138;144:169 (ssRNA)
RNA: GGGAGUUCUACAGUCCGACGAUCGCUUCGAUAUCCGCAUGCUACAAAUGGAUCCGGAAGUCAGUGCGGAGGACCCUGGCUCCAGUGGGGGAGGACUGGGGACACACGCUACACACAUACACACAUAUGAGAACACACACAUACAUGUGAGAUGUGACACACACAUGUGAGAACACACAUACUGAGAACACACACACACACACACACACACACAUGUGAGUCACCCAAAGGUCCCUAUGUUAUUGAUUUUCAAAUGCACACUUUCACACACAAGGAUACACUAACAGACCAAAAUCAAUGAGAUCUCUUGCGGUCGCACUAGUGUGGAAUUCUCGGGUGUCAAGG
B14: ENSMUSG00000058297.33|Spock2 (ssRNA)
RNA: GGGAGUUCUACAGUCCGACGAUCGCUUCGAUAUCCGCAUGCUAGAUCCGGAAGUCAGUGCGGAGGACCCUGGCUCCAGUGGGGGAGGACUGGGGAGUGUGGCUUGUGUGUAUGUGUGAUAUGAGAUGUGUGUGUAUGAUGUGAGAUGUGAGUGUGUGAUGUGAGAUGUGUGUAUGUGAGAUGUGUGUGUGUGUGUGUGUGUGUGUGAUGUGAGUCACCCAAAGGUCCCUAUGUUAUUGAUUUUCAAAUGCACACUUUCACACACAAGGAUACACUAACAGACCAAAAUCAAUGAGAUGUCCCUCUCUUGCGGUCGCACUAGUGUGGAAUUCUCGGGUGUCAAGG
B15: ENSMUSG00000058297.32|Spock2 (ssRNA)
RNA: GGGAGUUCUACAGUCCGACGAUCGCUUCGAUAUCCGCAUGCUACAAAUGGAUCCGGAAGUCAGUGCGGAGGACCCUGGCUCCAGUGGGGGAGGACUGGGGAGUGUGGCUUGUGUGUAUGUGUGAUAUGAGAUGUGUGUGUAUGAUGUGAGAUGUGAGUGUGUGAUGUGAGAUGUGUGUAUGUGAGAUGUGUGUGUGUGUGUGUGUGUGUGUGAUGUGAGUCACCCAAAGGUCCCUAUGUUAUUGAUUUUCAAAUGCACACUUUCACACACAAGGAUACACUAACAGACCAAAAUCAAUGAGAUCUCUUGCGGUCGCACUAGUGUGGAAUUCUCGGGUGUCAAGG

What follows are binders tested against TDP-43 (Homo sapiens, UniProt Q13148 1-414) (assay: RNA Bind-n-Seq with designed 260-mer pool; 25 mM Tris-HCl, 150 mM KCl, 3 mM MgCl2, BSA (printed 500 mg/mL), 20 units/mL SUPERase IN; pH not stated; 500 nM RNA pool, 1 h, 4 C; TDP-43 5, 50, 500 nM; high values mean tight binding). Details: protein: recombinant; tags: SBP (GST cleaved off with PreScission; pGEX-GST-SBP).
TDP-43, sequence (Q13148 whole entry): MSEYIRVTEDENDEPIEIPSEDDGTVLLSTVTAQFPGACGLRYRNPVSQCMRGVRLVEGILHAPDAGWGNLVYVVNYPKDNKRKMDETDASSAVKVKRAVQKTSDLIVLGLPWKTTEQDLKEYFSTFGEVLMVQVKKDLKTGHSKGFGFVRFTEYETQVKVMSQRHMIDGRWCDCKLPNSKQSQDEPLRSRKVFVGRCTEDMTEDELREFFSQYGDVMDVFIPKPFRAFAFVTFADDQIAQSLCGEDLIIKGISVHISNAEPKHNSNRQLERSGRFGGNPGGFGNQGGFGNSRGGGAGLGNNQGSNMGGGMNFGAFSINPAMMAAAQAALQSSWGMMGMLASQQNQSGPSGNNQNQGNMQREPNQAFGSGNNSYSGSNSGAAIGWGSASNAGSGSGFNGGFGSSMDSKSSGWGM
Method in brief: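 Duplicate measurements used two independent batches of recombinant SBP-tagged TDP-43, which was captured on streptavidin beads at 5, 50 or 500 nM. The beads were incubated with 500 nM of an in vitro-transcribed 260-nt 3′ UTR oligo pool for 1 h at 4 °C in 25 mM Tris-HCl, 150 mM KCl, 3 mM MgCl2, BSA and SUPERase IN. After washing, biotin elution, reverse transcription, PCR amplification and sequencing, binding was expressed as R: each oligo's normalized read abundance in the bound sample over its abundance in input.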
With B1 the binding signal was 1.51 R (bound/input frequency ratio). B2 was tested, and the binding signal was 1.64 R (bound/input frequency ratio). For B3, the binding signal was 0.459 R (bound/input frequency ratio). With B4 the binding signal was 0.283 R (bound/input frequency ratio). In the case of B5, the binding signal is reported as 0.19 R (bound/input frequency ratio). With B6 the binding signal was 0.309 R (bound/input frequency ratio). B7 was tested, and the binding signal was 5.18 R (bound/input frequency ratio). For B8, the binding signal was 2.69 R (bound/input frequency ratio). With B9 the binding signal was 8.82 R (bound/input frequency ratio). With B10 the binding signal was 8.03 R (bound/input frequency ratio). In the case of B11, the binding signal is reported as 2.93 R (bound/input frequency ratio). For B12, the binding signal was 5.98 R (bound/input frequency ratio). With B13 the binding signal was 3.96 R (bound/input frequency ratio). B14 was tested, and the binding signal was 8.02 R (bound/input frequency ratio). In the case of B15, the binding signal is reported as 7.46 R (bound/input frequency ratio).
